Test results as given in PubChem BioAssay (NCI).
Compounds without any hit were thinned out: in the full panel of roughly 83,000, 20% have a hit.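 Each cell line was grown in a 96-well plate and treated with one concentration of compound for 48 hours. Values below 10 were considered active.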 Active and inactive are the calls of the source.

test system: MCF7 breast; experiment: NCI-60 one-dose screen, 48 h (100 = growth as untreated, 0 = no growth, -100 = all killed); conditions: 10 µM

Compound | growth
COc1cc(-c2nc3ccc(C)cc3[nH]2)ccc1OCc1nnc(-c2ccc(CC(C)C)cc2)o1 | 79.8% (inactive)
N#Cc1c(-c2ccccc2)nc(SCC(=O)N2CCOCC2)[nH]c1=O | 89.7% (inactive)
Brc1ccc(-c2cn3ccnc3c(-c3ccc(Br)cc3)n2)cc1 | 22% (inactive)
COc1cc(C2=Nc3c/c(=C\c4c(O)[nH]c5ccc(Cl)cc45)ccc3=N2)cc(OC)c1OC | -41.8% (active)
COc1cc(CSc2nc3ccc(Cl)cc3c(=O)n2-c2ccccc2)cc(OC)c1OC | 76.9% (inactive)
O=S(=O)(O)C1(O)CCCCC1 | 78% (inactive)
CCc1cc2n(n1)-c1ncc(C(=O)OC)cc1Oc1ccccc1-2 | 97.4% (inactive)
C/C(=N\NC(N)=S)C(C)(C)O | 27.1% (inactive)
COc1ccc(-c2cc(/C=C/C(=O)c3ccc(N)cc3)[nH]n2)cc1OC | 14.9% (inactive)
Nc1c(C(=O)NC2CCCCC2)sc2nc3c(cc12)C(=O)CCC3 | 83.2% (inactive)
CC(=O)n1nc(C(=O)OC(C)(C)C)c2cc(F)c(F)cc21 | 99.2% (inactive)
Nc1ccc2c(c1)Cc1cc(N)c(Cl)cc1-2 | 42.6% (inactive)
Cc1ccc2c3c(cccc13)-c1ccccc1C2=O | 96.6% (inactive)
Nc1cc(O)cc(O)c1 | 98.3% (inactive)
Fc1ccc(Nc2ccnc(N3CCN(c4ccnc5cc(Cl)ccc45)CC3)n2)cc1 | 19.2% (inactive)
N/C(=N\O)c1cn(C2OC(CO)C(O)C2O)c2ncnc(N)c12 (stereo not given) | -29.9% (active)
COc1ccc(-c2nsc3c2NC(=O)CC3c2cccc(Cl)c2)cc1 (stereo not given) | 17% (inactive)
CCCCCc1cc[n+](CC(=O)c2ccc(Cl)cc2)cc1 | 89.7% (inactive)
CC1(C)Cc2c(cn(Cc3ccccc3)c2-c2ccccc2)-c2oncc21 | 105% (inactive)
CCc1nn2c(-c3cc(OC)c(OC)c(OC)c3)c(-c3cc(OC)c(OC)c(OC)c3)nc2s1 | 57.4% (inactive)
CC1=CC2OC34COC3CC(OC(=O)C(F)(F)F)C4(C)C2(C)CC1 (stereo not given) | 93.7% (inactive)
O=[N+]([O-])c1ccc(-c2nc(Cl)c3c(n2)CCCC3)o1 | 46.9% (inactive)

test system: HCT-116 colon; experiment: as above; conditions: 10 µM

Compound | growth
Nc1ccc(Sc2ccc3c4c2cccc4c(=O)n2c4ccccc4nc32)cc1 | 46.8% (inactive)
O=C(c1ccccc1)C(Sc1ccccc1)c1ccccc1 (stereo not given) | 55.8% (inactive)
O=NN(CCCl)C(=O)Nc1ccc(NC(=O)N(CCCl)N=O)cc1 | 100% (inactive)
Nc1nc(SCC#CCCl)c2[nH]cnc2n1 | 39% (inactive)
NC(=O)C12C(=O)NC(=O)C1(C(=O)O)C21CCCC1 (stereo not given) | 101% (inactive)
C=C[C@]1(C)C=C2C(=O)[C@@]3(O)OC(=O)[C@@]4(CCCC(C)(C)[C@H]34)[C@@]2(O)CC1 | -93.4% (active)
CCCn1c(=O)c2c(nc(-c3cccc(OCCCCl)c3)n2C)n(CCC)c1=O | 36.4% (inactive)
CCCCCCCC/C=C/CCCCCCCCC1=NCCN1CCO | 7.94% (active)
COc1ccc(CSc2nc3cc(OC)c(OC)cc3c(=O)n2-c2ccc(OC)cc2OC)cc1 | 62.9% (inactive)
Cc1ccccc1C1=N[C@@H](Cc2ccccc2)C(=O)c2c(nc3ccccn23)N1 | 86.9% (inactive)
COc1ccc(-c2ccccc2)cc1C(=O)c1ccc(-c2ccccc2)cc1 | 60.8% (inactive)
C/C=C\COc1cc(C)c(Cl)cc1Cl | 110% (inactive)
CC(C)C[C@H](NC(=O)CCn1ccc2ccccc2c1=O)B(O)O | 16.9% (inactive)
COc1ccc(-c2[nH]ncc2/C=C/c2cc(C(F)(F)F)[nH]c(=O)n2)cc1 | 100% (inactive)
c1ccc(COCC[P+](c2ccccc2)(c2ccccc2)c2ccccc2)cc1 | 5.42% (active)
CC(=O)Oc1c(C)c(C)c2c(c1C)CCC(C)(CC(=O)OCCCCCCCCCCC[P+](c1ccccc1)(c1ccccc1)c1ccccc1)O2 (stereo not given) | -95.6% (active)
COc1cc(-c2nc3ccc(C)cc3[nH]2)ccc1OCc1nnc(-c2ccc(CC(C)C)cc2)o1 | 97.1% (inactive)
N#Cc1c(-c2ccccc2)nc(SCC(=O)N2CCOCC2)[nH]c1=O | 99.9% (inactive)
Brc1ccc(-c2cn3ccnc3c(-c3ccc(Br)cc3)n2)cc1 | 30% (inactive)

Compound | growth
COc1cc(C2=Nc3c/c(=C\c4c(O)[nH]c5ccc(Cl)cc45)ccc3=N2)cc(OC)c1OC | -51.4% (active)
COc1cc(CSc2nc3ccc(Cl)cc3c(=O)n2-c2ccccc2)cc(OC)c1OC | 61.8% (inactive)
O=S(=O)(O)C1(O)CCCCC1 | 50.9% (inactive)
CCc1cc2n(n1)-c1ncc(C(=O)OC)cc1Oc1ccccc1-2 | 90.5% (inactive)
C/C(=N\NC(N)=S)C(C)(C)O | 6.43% (active)
COc1ccc(-c2cc(/C=C/C(=O)c3ccc(N)cc3)[nH]n2)cc1OC | 17.4% (inactive)
Nc1c(C(=O)NC2CCCCC2)sc2nc3c(cc12)C(=O)CCC3 | 102% (inactive)
CC(=O)n1nc(C(=O)OC(C)(C)C)c2cc(F)c(F)cc21 | 95% (inactive)
Nc1ccc2c(c1)Cc1cc(N)c(Cl)cc1-2 | 100% (inactive)
Cc1ccc2c3c(cccc13)-c1ccccc1C2=O | 86.4% (inactive)
Nc1cc(O)cc(O)c1 | 95.8% (inactive)
Fc1ccc(Nc2ccnc(N3CCN(c4ccnc5cc(Cl)ccc45)CC3)n2)cc1 | 15.4% (inactive)
N/C(=N\O)c1cn(C2OC(CO)C(O)C2O)c2ncnc(N)c12 (stereo not given) | 9.85% (active)
COc1ccc(-c2nsc3c2NC(=O)CC3c2cccc(Cl)c2)cc1 (stereo not given) | 23.8% (inactive)
CCCCCc1cc[n+](CC(=O)c2ccc(Cl)cc2)cc1 | 59% (inactive)
CC1(C)Cc2c(cn(Cc3ccccc3)c2-c2ccccc2)-c2oncc21 | 88.2% (inactive)
CCc1nn2c(-c3cc(OC)c(OC)c(OC)c3)c(-c3cc(OC)c(OC)c(OC)c3)nc2s1 | 71.8% (inactive)
CC1=CC2OC34COC3CC(OC(=O)C(F)(F)F)C4(C)C2(C)CC1 (stereo not given) | 96.6% (inactive)
O=[N+]([O-])c1ccc(-c2nc(Cl)c3c(n2)CCCC3)o1 | 55.2% (inactive)
